For assay [1], the target named is Atrial natriuretic peptide receptor 1 (Homo sapiens) (UniProt P16066). Nature of the assay: Natriuretic polypeptide receptor (hNpr1) antagonism - Pilot screen (AID 1347049; calls by dose curve;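 also: HEK293 cells with hNpr1 and GloSensor cGMP luciferase stimulated by 0.1 nM hNppA; agonist-evoked cGMP luminescence read 20 min after hNppA addition; series mostly up to about 58 µM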). Summed up: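 Cells expressing receptor plus cGMP biosensor are seeded and incubated overnight at 37C, then loaded with GloSensor reagent (2% final) at room temperature for 2 h. Library compounds go on for 30 min. A pre-read precedes agonist (hNppA, 0.1 nM final) and a 20-min readout.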
Sequence of Atrial natriuretic peptide receptor 1 (Homo sapiens) (P16066 whole entry, looked up): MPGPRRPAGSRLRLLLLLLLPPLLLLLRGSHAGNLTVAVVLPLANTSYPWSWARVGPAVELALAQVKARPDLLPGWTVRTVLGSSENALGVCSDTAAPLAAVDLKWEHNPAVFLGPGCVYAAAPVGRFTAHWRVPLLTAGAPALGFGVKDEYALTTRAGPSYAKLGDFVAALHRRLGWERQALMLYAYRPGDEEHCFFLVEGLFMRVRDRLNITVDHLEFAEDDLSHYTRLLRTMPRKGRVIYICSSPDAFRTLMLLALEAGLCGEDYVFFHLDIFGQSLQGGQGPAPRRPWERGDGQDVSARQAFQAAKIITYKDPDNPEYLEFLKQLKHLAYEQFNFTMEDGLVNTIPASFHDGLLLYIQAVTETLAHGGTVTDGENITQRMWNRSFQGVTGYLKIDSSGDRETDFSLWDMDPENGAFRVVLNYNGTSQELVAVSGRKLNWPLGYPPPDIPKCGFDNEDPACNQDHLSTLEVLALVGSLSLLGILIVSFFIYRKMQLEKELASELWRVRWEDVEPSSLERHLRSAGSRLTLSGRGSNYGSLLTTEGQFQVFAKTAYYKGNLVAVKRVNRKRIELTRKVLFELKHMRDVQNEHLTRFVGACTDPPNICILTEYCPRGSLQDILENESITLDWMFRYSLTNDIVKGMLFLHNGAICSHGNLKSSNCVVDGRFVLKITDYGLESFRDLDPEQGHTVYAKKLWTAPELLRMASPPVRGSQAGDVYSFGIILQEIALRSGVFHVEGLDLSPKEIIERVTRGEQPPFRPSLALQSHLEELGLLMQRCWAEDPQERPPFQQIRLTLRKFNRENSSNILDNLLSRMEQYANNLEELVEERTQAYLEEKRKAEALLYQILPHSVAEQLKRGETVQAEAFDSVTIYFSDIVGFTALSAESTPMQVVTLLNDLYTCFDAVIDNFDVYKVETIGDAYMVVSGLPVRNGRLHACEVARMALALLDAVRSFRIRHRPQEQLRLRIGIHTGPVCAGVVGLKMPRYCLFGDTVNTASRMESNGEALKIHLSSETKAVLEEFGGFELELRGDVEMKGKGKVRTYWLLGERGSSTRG

A short description of assay [2]: NS1 protein of Zika virus - qHTS assay to identify small molecule inhibitors in human HEK 293 cells (AID 1347053). Also: series mostly up to about 46 µM; nearly all actives have a fitted effect of over 55% in size. A digest of the protocol:
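Readout was TR-FRET using paired anti-NS1 antibodies after 24 h infection of HEK 293 cells with ZIKV MR766 (MOI = 0.5). Compound preceded virus by 1 h; reduced signal reflects lower NS1 expression.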

Assay [3] deals with T1, Tyrosine-protein phosphatase non-receptor type substrate 1 (Homo sapiens) + Leukocyte surface antigen CD47 (Homo sapiens) (UniProt P78324+Q08722). Nature of the assay: CD47-SIRPalpha protein protein interaction - LANCE assay qHTS validation (AID 1347057; active = well fitted curve in the direction sought with a large enough effect in the signal ratio, with a control signal flat, not every such curve was filed as active; the % refers to the signal ratio; also: series mostly up to about 38 µM). A digest of the protocol: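 Inhibition of soluble CD47/SIRPalpha ectodomain association by titrated compounds, measured as 665/615 nm time-resolved FRET ratio after sequential 30 min room-temperature incubations.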
T1 sequence (P78324 whole entry, looked up, the tested form may be a part): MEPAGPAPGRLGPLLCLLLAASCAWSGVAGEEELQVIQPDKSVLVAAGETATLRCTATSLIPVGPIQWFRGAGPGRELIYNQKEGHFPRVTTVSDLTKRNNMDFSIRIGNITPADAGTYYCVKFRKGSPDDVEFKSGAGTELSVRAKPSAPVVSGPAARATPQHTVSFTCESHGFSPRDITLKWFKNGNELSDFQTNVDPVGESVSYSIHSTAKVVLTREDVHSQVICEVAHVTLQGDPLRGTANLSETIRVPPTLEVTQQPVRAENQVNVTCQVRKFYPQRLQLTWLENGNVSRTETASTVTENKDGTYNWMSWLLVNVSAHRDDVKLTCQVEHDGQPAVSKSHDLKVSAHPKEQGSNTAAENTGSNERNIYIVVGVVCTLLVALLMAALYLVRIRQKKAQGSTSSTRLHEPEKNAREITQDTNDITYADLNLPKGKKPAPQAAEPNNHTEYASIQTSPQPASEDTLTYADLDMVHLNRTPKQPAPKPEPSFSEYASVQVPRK
T1 sequence (Q08722 whole entry, looked up, the tested form may be a part): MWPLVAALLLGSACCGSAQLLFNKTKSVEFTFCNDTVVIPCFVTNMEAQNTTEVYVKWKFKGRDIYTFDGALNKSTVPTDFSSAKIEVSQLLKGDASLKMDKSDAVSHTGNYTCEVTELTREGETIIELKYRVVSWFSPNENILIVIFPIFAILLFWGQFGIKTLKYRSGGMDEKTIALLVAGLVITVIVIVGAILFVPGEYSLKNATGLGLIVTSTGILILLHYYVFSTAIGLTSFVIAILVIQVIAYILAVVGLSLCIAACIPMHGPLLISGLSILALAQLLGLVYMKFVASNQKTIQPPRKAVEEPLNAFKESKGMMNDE

The target in assay [4] is T1, Tyrosine-protein phosphatase non-receptor type substrate 1 (Homo sapiens) + Leukocyte surface antigen CD47 (Homo sapiens). Nature of the assay: CD47-SIRPalpha protein protein interaction - Alpha assay qHTS validation (AID 1347059).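 Also: bead proximity luminescence from CD47 binding SIRPalpha after compound preincubation with SIRPalpha.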 Summed up: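 In PBS (pH 7.4) with 0.05% IGEPAL CA-630, compound is preincubated with biotin-Avi-SIRPalpha ectodomain before His-CD47 ectodomain and affinity beads are added. Light-protected room-temperature incubations; AlphaScreen readout.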
In general terms: In qHTS, concentration-response curves come from the screen itself.

For assay [5], the target named is Parathyroid hormone/parathyroid hormone-related peptide receptor (Homo sapiens) (UniProt Q03431). Nature of the assay: qHTS for PTHR1 Agonists: Optimization Screen against the NCGC LOPAC library (AID 1347079).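 Also: GloSensor cAMP luminescence in HEK-293 GP2 cells expressing human PTHR1 with IBMX.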 A digest of the protocol:
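Signal increase flags agonism. GP2 cells, derived from HEK-293, express human PTHR1 and a GloSensor cAMP construct.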

The nature of assay [6]: qHTS of pediatric cancer cell lines to identify multiple opportunities for drug repurposing: Primary screen for TC32 cells (AID 1347089). Also: nearly all actives have a fitted effect of over 60% in size. A digest of the protocol: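 qHTS, TC32, 48 h drug treatment, CellTiter-Glo luminescence as a proxy for metabolically active cells; primary top concentration 46 µM (MIPE 11-pt, NPC 8-pt); confirmatory 11-pt.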
The nature of assay [7]: qHTS of pediatric cancer cell lines to identify multiple opportunities for drug repurposing: Primary screen for SK-N-MC cells (AID 1347093). Also: potency is read from the fitted curve at half-maximal effect. Summed up:
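Metabolically active cells were quantified by ATP-dependent luminescence (CellTiter-Glo, 15 min at room temperature) following 48 h treatment. Cells had been plated at 500-1,000 per well and settled for 5 h beforehand.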

A short description of assay [8]: qHTS of pediatric cancer cell lines to identify multiple opportunities for drug repurposing: Primary screen for NB-EBc1 cells (AID 1347095). A digest of the protocol:
(§1)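 Luminescence from CellTiter-Glo served as readout of metabolically active cells after 48 h compound exposure. Titrations: MIPE 11-point, from 0.78 nM; NPC 8-point, from 0.59 nM (final). Concentration-response curves came straight from the primary screen.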

The nature of assay [9]: qHTS of pediatric cancer cell lines to identify multiple opportunities for drug repurposing: Primary screen for NB1643 cells (AID 1347099). Also: nearly all actives have a fitted effect of over 50% in size. A digest of the protocol: as §1
Assay [10] is described as follows: qHTS of pediatric cancer cell lines to identify multiple opportunities for drug repurposing: Primary screen for DAOY cells (AID 1347090). Also: series mostly up to about 46 µM; nearly all actives have a fitted effect of over 55% in size. Summed up:
(§2)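 Eight- or eleven-point concentration series, 48 h treatment at 37 degrees C in growth media; readout CellTiter-Glo luminescence. Potency and efficacy were taken from the concentration-response curves.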

Assay [11] is described as follows: qHTS of pediatric cancer cell lines to identify multiple opportunities for drug repurposing: Primary screen for SJ-GBM2 cells (AID 1347091). A digest of the protocol:
as §2

Assay [12] in a line: qHTS of pediatric cancer cell lines to identify multiple opportunities for drug repurposing: Primary screen for A673 cells (AID 1347092). Also: nearly all actives have a fitted effect of over 45% in size. Summed up: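 Luminescence from CellTiter-Glo, taken after 15 min at room temperature, served as the proxy for metabolically active cells following 48 h treatment. Both potency and efficacy were taken from curves fitted to the titration data.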

The nature of assay [13]: qHTS of pediatric cancer cell lines to identify multiple opportunities for drug repurposing: Primary screen for BT-37 cells (AID 1347094). Also: series mostly up to about 57 µM. A digest of the protocol:
as §1

Assay [14] in a line: qHTS of pediatric cancer cell lines to identify multiple opportunities for drug repurposing: Primary screen for U-2 OS cells (AID 1347096). Also: nearly all actives have a fitted effect of over 50% in size. A digest of the protocol: (§3)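 Cells (500-1,000/well) in growth media were settled 5 h at 37 degrees C, then given compounds for 48 h. Viability was read as CellTiter-Glo luminescence. Primary runs used MIPE at 11 points (0.78 nM-46 µM) and NPC at 8 points (0.59 nM-46 µM); follow-ups used 11 points.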

A short description of assay [15]: qHTS of pediatric cancer cell lines to identify multiple opportunities for drug repurposing: Primary screen for Saos-2 cells (AID 1347097). Also: nearly all actives have a fitted effect of over 40% in size. A digest of the protocol: as §1
Assay [16] in a line: qHTS of pediatric cancer cell lines to identify multiple opportunities for drug repurposing: Primary screen for SK-N-SH cells (AID 1347098).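 Also: DMSO served as neutral control and bortezomib at 2.3 µM as positive control; nearly all actives have a fitted effect of over 65% in size.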 Summed up:
(§4)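 Cells (500-1,000/well) rested 5 h, then received compounds for 48 h; metabolically active cells were measured by CellTiter-Glo luminescence. Final concentrations spanned up to 46 µM (MIPE, 11-point) or 0.59 nM-46 µM (NPC, 8-point) in primary screens, 11-point in follow-ups.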

Assay [17] is described as follows: qHTS of pediatric cancer cell lines to identify multiple opportunities for drug repurposing: Primary screen for LAN-5 cells (AID 1347100). A digest of the protocol: as §3
The nature of assay [18]: qHTS of pediatric cancer cell lines to identify multiple opportunities for drug repurposing: Primary screen for BT-12 cells (AID 1347101). Also: nearly all actives have a fitted effect of over 25% in size. A digest of the protocol:
as §4

Assay [19] concerns the target T1, Tyrosine-protein phosphatase non-receptor type substrate 1 (Homo sapiens) + Leukocyte surface antigen CD47 (Homo sapiens). Nature of the assay: CD47-SIRPalpha protein protein interaction - HTRF assay qHTS validation (AID 1347058; active = well fitted curve in the direction sought with a large enough effect in the signal ratio, not every such curve was filed as active; the % refers to the signal ratio; also: series mostly up to about 38 µM). A digest of the protocol: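 Soluble extracellular domains (6His-CD47, Avi-tag-biotinylated SIRPalpha) in PBS pH 7.4 with 0.05% IGEPAL CA-630. Compounds were preincubated 30 min at RT with CD47 and anti-His-Eu, then SIRPalpha and SAV-XL665 were added. TR-FRET 665/615 ratio.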
On the technique in general: TR-FRET usually uses a lanthanide donor and a delayed reading to cut background.

Records with an inconclusive call do not appear. Active and inactive are the calls of the source. Unless noted, calls follow the shape of the dose curve; as a rule, active = well fitted curve in the direction sought with a large enough effect; inconclusive = small, poorly fitted or top-dose-only effect, or another doubt; inactive = no such curve, though single readings can be large; an effect the other way counts as inactive or inconclusive.

Sequence of Parathyroid hormone/parathyroid hormone-related peptide receptor (Homo sapiens) (Q03431 whole entry, looked up): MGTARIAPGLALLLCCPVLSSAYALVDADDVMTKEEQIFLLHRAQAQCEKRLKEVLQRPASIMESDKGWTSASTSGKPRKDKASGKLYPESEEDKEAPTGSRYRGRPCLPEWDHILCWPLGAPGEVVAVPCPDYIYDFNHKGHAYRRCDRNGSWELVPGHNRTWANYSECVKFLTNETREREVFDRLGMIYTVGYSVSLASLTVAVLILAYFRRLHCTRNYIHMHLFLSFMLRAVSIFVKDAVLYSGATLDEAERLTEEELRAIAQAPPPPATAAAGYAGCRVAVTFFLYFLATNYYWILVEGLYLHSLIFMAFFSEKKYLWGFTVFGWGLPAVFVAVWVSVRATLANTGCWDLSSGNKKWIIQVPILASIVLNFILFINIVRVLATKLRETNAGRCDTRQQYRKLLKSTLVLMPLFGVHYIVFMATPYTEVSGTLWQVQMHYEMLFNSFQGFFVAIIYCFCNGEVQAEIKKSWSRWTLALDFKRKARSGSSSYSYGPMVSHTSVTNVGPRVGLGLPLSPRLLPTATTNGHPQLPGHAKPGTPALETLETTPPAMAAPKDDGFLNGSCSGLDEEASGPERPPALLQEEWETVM

Regarding `CNCCCC1c2ccccc2C=Cc2ccccc21`, the result in [1], in assay [3] and in assay [4] was inactive. The Potency entry in assay [2], in [5], in assay [6], in [8] and in assay [9] was “inactive” in each case. Further, the Potency in assay [7] is 11.9 µM (active).
Regarding `NC(=O)NC(=O)Cc1ccccc1`, the Potency entry in [2], in assay [6], in assay [10], in [11], in assay [12] and in assay [7] was “inactive” in each case. Further, the Potency result in assay [13], in [8], in assay [14], in [15], in [16] and in assay [9] was “inactive” each time. Moreover, the Potency entry in assay [17] and in assay [18] was “inactive” throughout.
Take `CC(=O)c1ccc2c(c1)N(CCCN(C)C)c1ccccc1S2`: the Potency entry in assay [2], in assay [6], in assay [10], in assay [11], in [7] and in [13] was “inactive” each time. The Potency entry in assay [8], in assay [14], in assay [15], in assay [9], in [17] and in assay [18] was “inactive” each time. Moreover, the outcome in assay [3] and in assay [4] was inactive.
In the case of `COc1cc(C(=O)N2CCOCC2)cc(OC)c1OC`, the Potency result in assay [2], in [6], in [10], in assay [11], in [12] and in assay [7] was “inactive” in each case. The Potency result in assay [13], in [8], in assay [14], in assay [15], in assay [16] and in [9] was “inactive” each time. Besides, the Potency result in [17] and in assay [18] was “inactive” each time.
`C[C@H](NC(CCc1ccccc1)C(=O)O)C(=O)N1CCC[C@H]1C(=O)O` (stereo not given in full): the Potency result in [2], in [10], in [11], in [12], in assay [7] and in assay [13] was “inactive” throughout. Also, the Potency result in assay [8], in [15], in assay [16], in assay [9], in assay [17] and in assay [18] was “inactive” in each case. Also, the outcome in [3], in assay [19] and in assay [4] was inactive.
In the case of `CCCCCCCCCCCCCCCCCCOCC(O)CO` (stereo not given), the Potency entry in [2], in [6], in assay [10], in assay [11], in assay [12] and in assay [7] was “inactive” in each case. Besides, the Potency entry in assay [13], in assay [8], in [14], in assay [15], in assay [16] and in assay [9] was “inactive” throughout. The Potency entry in assay [17] and in assay [18] was “inactive” each time.
For the compound `O=C1O[C@H](CO)[C@@H](O)[C@H](O)[C@H]1O`, the Potency result in [2], in assay [6], in assay [10], in [11], in assay [12] and in [7] was “inactive” throughout. In addition, the Potency result in assay [13], in assay [8], in assay [14], in [15], in assay [16] and in [9] was “inactive” in each case. For the same compound, the Potency result in assay [17] and in assay [18] was “inactive” throughout.
For the compound `Oc1cccc(O)c1`, the Potency result in assay [2], in assay [6], in [10], in [11], in [12] and in [7] was “inactive” throughout. Moreover, the Potency result in [13], in assay [8], in [14], in assay [15], in assay [16] and in assay [9] was “inactive” each time. The Potency result in assay [17] and in assay [18] was “inactive” each time.
For `N[C@H]1C(O)O[C@H](CO)[C@@H](O)[C@@H]1O` (stereo not given in full), the Potency result in assay [2], in assay [6], in [10], in assay [11], in assay [12] and in [7] was “inactive” in each case. The Potency entry in [13], in assay [8], in [14], in [15], in assay [16] and in assay [9] was “inactive” in each case. The Potency result in assay [17] and in [18] was “inactive” throughout.
Turning to `Cn1cc[nH]c1=S`, the Potency result in assay [2], in assay [6], in assay [10], in assay [11], in assay [12] and in assay [7] was “inactive” throughout. Further, the Potency entry in assay [13], in [8], in assay [14], in assay [15], in [16] and in assay [9] was “inactive” each time. Also, the Potency entry in assay [17] and in assay [18] was “inactive” in each case.
Regarding `NS(=O)(=O)c1cc2c(cc1C(F)(F)F)NC(Cc1ccccc1)NS2(=O)=O` (stereo not given), the Potency entry in assay [2], in assay [6], in assay [10], in [11], in [12] and in assay [7] was “inactive” each time. For the same compound, the Potency result in assay [13], in assay [8], in assay [14], in assay [15], in assay [16] and in [9] was “inactive” each time. Further, the Potency result in [17] and in assay [18] was “inactive” throughout.
For the compound `O=C1c2c(O)cccc2Cc2cccc(O)c21`, the Potency result in [2], in assay [6], in [10], in [11], in [12] and in assay [7] was “inactive” in each case. For the same compound, the Potency result in assay [13], in [8], in assay [14], in [15], in assay [16] and in assay [9] was “inactive” in each case. The Potency entry in assay [17] and in assay [18] was “inactive” throughout.
As for `CC(=O)NC(Cc1ccccc1)C(=O)O` (stereo not given), the Potency result in assay [2], in [6], in [10], in assay [11], in assay [12] and in [7] was “inactive” throughout. The Potency entry in assay [13], in assay [8], in [14], in assay [16], in [9] and in [17] was “inactive” each time. The Potency entry in assay [18] was “inactive”.
Take `Nc1ccc(S(=O)(=O)Nc2ccc(Cl)nn2)cc1`: the Potency entry in assay [2], in assay [6], in [10], in assay [11], in [12] and in assay [7] was “inactive” each time. Besides, the Potency entry in assay [13], in [8], in assay [14], in assay [15], in assay [16] and in [9] was “inactive” each time. Further, the Potency entry in assay [17] and in [18] was “inactive” each time.
Consider `O=C(O)c1ccccc1O`, for which the Potency entry in [2], in assay [6], in assay [10], in assay [11], in assay [12] and in assay [7] was “inactive” throughout. Besides, the Potency result in [13], in assay [8], in assay [14], in assay [15], in assay [16] and in assay [9] was “inactive” throughout. In addition, the Potency entry in assay [17] and in assay [18] was “inactive” throughout.

Values taken from PubChem BioAssay (NCATS).
